Laboratory results from the supplement of paper PMC10849652.
Of roughly 7,900 targets only a part is listed; those with a hit were picked by preference. About 0.6% of all pairs of compound and target were hits. Values without a mark were called inactive.

Tests used:
Experiment in all cases: log2 fold change, soluble protein after heating vs DMSO (PISA); higher = thermal stabilisation; K562 cells, 10 uM, 30 min; active = over 0.2 and 3.5 SD of the protein, either way, in both replicates (recomputed)
[1] = compound: CC[C@@H]1C(=O)N(C)c2cnc(Nc3ccc(C(=O)NC4CCN(C)CC4)cc3OC)nc2N1C1CCCC1
How it was run: (§1)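 For each measurement, 10 μM compound was applied for 30 min to K562 cells at 2×10^6 cells/mL. Aliquots were heated for 3 min across 48°C-58°C, pooled, and extracted in PBS with 0.5% NP-40 at 4°C; the supernatant after 21,000xg for 90 min was soluble protein. This was quantified by TMTpro 16plex LC-MS/MS with channel sums equalised, and thermal stability was reported relative to control samples from duplicates, on a log2 fold-change scale.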

[2] = compound: CC[C@@H]1C(=O)N(C)c2cnc(Nc3ccc(C(=O)N[C@H]4CC[C@H](N5CCN(CC6CC6)CC5)CC4)cc3OC)nc2N1C(C)C [volasertib]
How it was run: as §1

[3] = compound: CC[C@H](C)N1C=C(C2=C(C=C(C=C21)C3=CN=C(C=C3)N4CCNCC4)C(=O)NCC5=C(C=C(NC5=O)C)C)C
How it was run: as §1

[4] = compound: CC[C@H](C)[C@@H](C(=O)N[C@@H]([C@@H](C)O)C(=O)N[C@@H](CC(C)C)C(=O)[C@]1(CO1)C)NC(=O)[C@H]([C@@H](C)CC)N(C)C(=O)C [epoxomicin]
How it was run: as §1

[5] = compound: CCn1c(C(=O)N(C2CC2)C2CC2)cc2c3c(ncn3C)c(Nc3cc(C)n(C)n3)nc21
How it was run: as §1

[6] = compound: CCn1cc(-c2ccnc3[nH]c(-c4cccc(CN(C)C)c4)cc23)c(-c2ccc(NC(=O)N(C)C)cc2)n1
How it was run: as §1

[7] = compound: CN(C)CC(=O)Nc1ccc2[nH]c(=O)c3ccccc3c2c1
How it was run: as §1

[8] = compound: CN(CCOC1=CC=C(C=C1)C[C@H]2C(=O)NC(=O)S2)C3=CC=CC=N3 (racemic) [rosiglitazone]
How it was run: as §1

[9] = compound: CN1C2=C(C3=C1C(=O)N(N=C3)CC4=CC(=CC=C4)N)SC(=C2)S(=O)C
How it was run: as §1

[10] = compound: CN1CCC(CNc2ccc3ncc(-c4cccc(OC(F)(F)F)c4)n3n2)CC1
How it was run: as §1

[11] = compound: CN1CCN(CCOc2cc(OC3CCOCC3)c3c(Nc4c(Cl)ccc5c4OCO5)ncnc3c2)CC1 [saracatinib]
How it was run: as §1

[12] = compound: CN1CCN(c2nc(C3=C(c4c[nH]c5ccccc45)C(=O)NC3=O)c3ccccc3n2)CC1 [sotrastaurin]
How it was run: as §1

[13] = compound: CN1CC[C@H](c2c(O)cc(O)c3c(=O)cc(-c4ccccc4Cl)oc23)[C@H](O)C1 [alvocidib]
How it was run: as §1

[14] = compound: CN1CCc2c(c3ccccc3n2Cc2ccc(C(=O)NO)cc2)C1 [Tubastatin A]
How it was run: as §1

[15] = compound: CNC(=O)C1=CC=CC=C1NC2=NC(=NC=C2Cl)NC3=C(C=C(C=C3)N4CCOCC4)OC
How it was run: as §1

[16] = compound: CNC(=O)c1ccc(Nc2ncc(C(F)(F)F)c(NCc3nccnc3N(C)S(C)(=O)=O)n2)cc1 [defactinib]
How it was run: as §1

[17] = compound: CNCc1ccc(-c2[nH]c3cc(F)cc4c3c2CCNC4=O)cc1 [rucaparib]
How it was run: as §1

[18] = compound: CNc1nc(-c2ccc3c(N)n[nH]c3c2)cc(N2C[C@@H](C(=O)NC3CCCCC3)CC[C@H]2C)n1
How it was run: as §1

[19] = compound: COC(=O)N[C@@H](C)CNc1nccc(-c2cn(C(C)C)nc2-c2cc(Cl)cc(NS(C)(=O)=O)c2F)n1 [encorafenib]
How it was run: as §1

[20] = compound: COC(=O)[C@H](CCSC)NC(=O)C1=C(C=C(C=C1)NC[C@H](CS)N)C2=CC=CC=C2
How it was run: as §1

Chain of UniProt P14618 (P14618 whole entry, looked up): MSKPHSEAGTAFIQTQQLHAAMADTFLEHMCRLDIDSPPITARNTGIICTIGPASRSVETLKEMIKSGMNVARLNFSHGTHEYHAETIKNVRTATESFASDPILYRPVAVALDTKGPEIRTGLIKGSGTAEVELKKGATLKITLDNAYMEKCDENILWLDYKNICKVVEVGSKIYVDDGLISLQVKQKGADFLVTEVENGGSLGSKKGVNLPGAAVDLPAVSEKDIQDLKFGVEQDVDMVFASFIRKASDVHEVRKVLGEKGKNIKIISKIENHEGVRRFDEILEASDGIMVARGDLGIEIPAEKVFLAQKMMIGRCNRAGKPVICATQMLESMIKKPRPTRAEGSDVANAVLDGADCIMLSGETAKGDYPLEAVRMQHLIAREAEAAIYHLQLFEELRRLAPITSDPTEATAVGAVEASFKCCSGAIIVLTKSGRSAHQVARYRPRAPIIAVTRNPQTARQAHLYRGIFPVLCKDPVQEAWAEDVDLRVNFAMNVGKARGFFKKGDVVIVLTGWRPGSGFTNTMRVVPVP
Chain of UniProt P28072 (P28072 whole entry, looked up): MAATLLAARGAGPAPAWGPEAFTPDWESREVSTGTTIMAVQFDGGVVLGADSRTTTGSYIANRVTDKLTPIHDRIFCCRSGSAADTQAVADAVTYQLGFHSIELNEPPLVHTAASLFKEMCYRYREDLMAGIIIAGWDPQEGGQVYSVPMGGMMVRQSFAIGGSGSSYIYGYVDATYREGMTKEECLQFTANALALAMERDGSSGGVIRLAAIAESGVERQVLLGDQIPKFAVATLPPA
Chain of UniProt Q9H0R6 (Q9H0R6 whole entry, looked up): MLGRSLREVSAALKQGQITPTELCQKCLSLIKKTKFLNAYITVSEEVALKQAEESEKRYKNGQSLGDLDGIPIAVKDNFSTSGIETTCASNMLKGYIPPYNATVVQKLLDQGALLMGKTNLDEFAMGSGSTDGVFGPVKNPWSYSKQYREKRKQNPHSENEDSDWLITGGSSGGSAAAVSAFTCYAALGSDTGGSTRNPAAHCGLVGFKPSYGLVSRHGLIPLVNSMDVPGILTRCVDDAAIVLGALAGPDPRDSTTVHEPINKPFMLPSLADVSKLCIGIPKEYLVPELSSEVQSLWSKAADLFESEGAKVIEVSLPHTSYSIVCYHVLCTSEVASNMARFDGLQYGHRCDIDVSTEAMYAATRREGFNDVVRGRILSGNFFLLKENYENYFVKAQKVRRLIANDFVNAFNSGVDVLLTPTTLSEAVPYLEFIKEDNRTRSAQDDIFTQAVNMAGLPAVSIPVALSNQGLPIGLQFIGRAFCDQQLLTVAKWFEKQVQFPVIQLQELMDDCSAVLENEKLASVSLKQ
Chain of UniProt Q96PU8 (Q96PU8 whole entry, looked up): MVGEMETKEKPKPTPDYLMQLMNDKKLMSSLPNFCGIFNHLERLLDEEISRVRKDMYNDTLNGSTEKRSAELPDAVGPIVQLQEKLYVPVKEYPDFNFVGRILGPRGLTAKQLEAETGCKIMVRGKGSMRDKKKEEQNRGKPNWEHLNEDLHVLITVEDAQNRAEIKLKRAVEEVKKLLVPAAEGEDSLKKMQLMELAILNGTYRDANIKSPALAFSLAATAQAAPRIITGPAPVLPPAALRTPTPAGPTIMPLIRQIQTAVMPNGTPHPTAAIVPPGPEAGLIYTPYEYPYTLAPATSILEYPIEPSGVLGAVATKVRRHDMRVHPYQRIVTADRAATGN
Chain of UniProt O15067 (O15067 whole entry, looked up): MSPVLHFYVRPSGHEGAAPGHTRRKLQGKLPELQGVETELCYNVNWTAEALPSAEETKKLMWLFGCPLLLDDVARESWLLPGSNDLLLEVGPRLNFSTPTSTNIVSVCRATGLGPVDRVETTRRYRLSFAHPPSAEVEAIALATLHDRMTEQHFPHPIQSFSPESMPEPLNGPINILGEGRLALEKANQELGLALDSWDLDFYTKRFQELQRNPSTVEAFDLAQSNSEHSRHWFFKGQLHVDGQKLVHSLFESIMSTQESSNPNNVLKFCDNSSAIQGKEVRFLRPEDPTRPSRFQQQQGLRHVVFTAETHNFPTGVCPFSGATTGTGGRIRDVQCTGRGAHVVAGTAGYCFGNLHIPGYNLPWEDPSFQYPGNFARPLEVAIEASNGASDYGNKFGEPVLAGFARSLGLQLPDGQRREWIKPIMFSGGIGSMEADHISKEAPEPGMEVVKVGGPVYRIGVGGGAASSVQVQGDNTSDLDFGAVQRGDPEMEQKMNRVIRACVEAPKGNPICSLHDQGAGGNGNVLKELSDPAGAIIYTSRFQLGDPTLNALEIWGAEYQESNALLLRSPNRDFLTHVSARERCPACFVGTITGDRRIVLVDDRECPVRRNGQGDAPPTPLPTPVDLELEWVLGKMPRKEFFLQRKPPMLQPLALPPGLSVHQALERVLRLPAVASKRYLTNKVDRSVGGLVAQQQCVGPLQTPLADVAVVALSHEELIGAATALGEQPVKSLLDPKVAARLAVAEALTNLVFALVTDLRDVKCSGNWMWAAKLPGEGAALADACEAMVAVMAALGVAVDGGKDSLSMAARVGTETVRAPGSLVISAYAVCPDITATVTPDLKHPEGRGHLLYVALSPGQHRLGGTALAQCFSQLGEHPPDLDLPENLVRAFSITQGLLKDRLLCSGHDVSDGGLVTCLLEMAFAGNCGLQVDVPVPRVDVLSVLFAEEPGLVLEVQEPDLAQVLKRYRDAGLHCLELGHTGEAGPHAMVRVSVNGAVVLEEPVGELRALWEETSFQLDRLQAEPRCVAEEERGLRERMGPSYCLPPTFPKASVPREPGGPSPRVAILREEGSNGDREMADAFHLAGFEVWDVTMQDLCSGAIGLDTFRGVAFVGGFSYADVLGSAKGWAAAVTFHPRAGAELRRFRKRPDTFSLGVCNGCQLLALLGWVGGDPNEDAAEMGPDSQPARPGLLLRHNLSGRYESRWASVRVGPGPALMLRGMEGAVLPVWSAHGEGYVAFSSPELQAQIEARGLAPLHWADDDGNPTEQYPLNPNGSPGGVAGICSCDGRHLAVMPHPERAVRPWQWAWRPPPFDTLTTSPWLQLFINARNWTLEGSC
Chain of UniProt O95394 (O95394 whole entry, looked up): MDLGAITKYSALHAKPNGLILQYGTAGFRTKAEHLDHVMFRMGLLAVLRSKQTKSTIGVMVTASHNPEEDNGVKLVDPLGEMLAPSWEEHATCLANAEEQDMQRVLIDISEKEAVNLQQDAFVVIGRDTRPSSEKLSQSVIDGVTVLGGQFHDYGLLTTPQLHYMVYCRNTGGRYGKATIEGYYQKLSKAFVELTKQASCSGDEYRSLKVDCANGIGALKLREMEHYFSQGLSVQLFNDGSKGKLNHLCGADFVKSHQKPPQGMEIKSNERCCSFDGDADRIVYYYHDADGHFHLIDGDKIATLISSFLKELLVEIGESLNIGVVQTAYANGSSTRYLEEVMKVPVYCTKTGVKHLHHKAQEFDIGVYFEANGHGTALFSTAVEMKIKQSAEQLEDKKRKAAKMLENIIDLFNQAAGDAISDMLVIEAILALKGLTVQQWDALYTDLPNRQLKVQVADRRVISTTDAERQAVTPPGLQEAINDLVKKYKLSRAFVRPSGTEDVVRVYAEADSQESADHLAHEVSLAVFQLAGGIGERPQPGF
Chain of UniProt P05771 (P05771 whole entry, looked up): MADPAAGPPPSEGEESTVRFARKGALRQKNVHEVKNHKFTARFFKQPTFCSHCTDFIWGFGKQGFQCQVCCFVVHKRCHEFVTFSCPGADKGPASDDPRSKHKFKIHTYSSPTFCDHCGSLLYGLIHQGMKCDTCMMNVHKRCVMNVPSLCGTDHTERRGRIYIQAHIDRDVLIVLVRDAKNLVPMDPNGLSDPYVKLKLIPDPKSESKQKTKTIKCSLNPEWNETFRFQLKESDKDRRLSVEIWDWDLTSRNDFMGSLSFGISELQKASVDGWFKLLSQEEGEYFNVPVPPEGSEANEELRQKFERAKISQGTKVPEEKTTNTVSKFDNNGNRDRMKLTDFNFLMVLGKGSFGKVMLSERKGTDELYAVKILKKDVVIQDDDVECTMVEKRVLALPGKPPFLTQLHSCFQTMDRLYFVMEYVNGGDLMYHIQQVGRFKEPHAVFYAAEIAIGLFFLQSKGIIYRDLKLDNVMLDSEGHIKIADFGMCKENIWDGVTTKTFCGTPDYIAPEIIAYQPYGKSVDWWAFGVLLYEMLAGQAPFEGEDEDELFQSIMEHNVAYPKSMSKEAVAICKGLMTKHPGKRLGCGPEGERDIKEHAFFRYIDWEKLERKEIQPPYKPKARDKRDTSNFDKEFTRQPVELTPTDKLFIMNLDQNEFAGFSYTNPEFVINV

Target	log2 fold change [1]	log2 fold change [2]	log2 fold change [3]	log2 fold change [4]	log2 fold change [5]	log2 fold change [6]	log2 fold change [7]	log2 fold change [8]	log2 fold change [9]	log2 fold change [10]	log2 fold change [11]	log2 fold change [12]	log2 fold change [13]	log2 fold change [14]	log2 fold change [15]	log2 fold change [16]	log2 fold change [17]	log2 fold change [18]	log2 fold change [19]	log2 fold change [20]
QRSL1 (UniProt Q9H0R6)	0.044	-0.167	0.069	0.027	-0.003	-0.029	0.023	0.055	-0.053	-0.095	0.033	0.003	-0.103	0.01	-0.023	-0.105	-0.047	0.038	-0.017	-0.033
PKM (UniProt P14618)	0.018	0.037	-0.035	0.001	-0.002	-0.007	-0.015	0.015	0.002	-0.017	0.012	0.024	0	-0.004	-0.028	-0.01	-0.052	-0.007	-0.01	0.011
PSMB6 (UniProt P28072)	0.029	0.195	-0.055	-0.241 (active)	0.013	0.259	-0.019	-0.027	0.053	0.03	-0.027	-0.017	0.115	0.019	-0.022	0.089	-0.043	0.011	0.03	0.017
POLR2B (UniProt P30876)	0.064	-0.128	-0.018	-0.008	-0.046	0.023	-0.015	0.037	0.03	0.031	-0.071	-0.032	0.254 (active)	-0.01	-0.016	0.173	0.174	-0.012	0.056	-0.044
PRKCB isoform 2 (UniProt P05771)	-0.068	-0.213 (active)	0.04	0.03	-0.005	-0.06	0.006	0.007	-0.054	-0.135	-0.006	-0.343 (active)	-0.014	-0.004	0.012	-0.03	0.001	-0.03	0.031	-0.001
PFAS (UniProt O15067)	-0.04	-0.124	0.113	-0.016	-0.218	-0.069	0.031	-0.003	-0.241	-0.001	-0.043	0	-0.066	0.046	-0.324 (active)	-0.029	0	0.251	0.011	-0.075
PGM3 isoform 4 (UniProt O95394)	0.003	0.052	0.092	0.014	-0.034	-0.038	0.026	0.066	-0.084	-0.235 (active)	-0.028	-0.018	-0.062	0.03	-0.011	-0.019	-0.013	0.067	0.024	-0.022
QKI (UniProt Q96PU8)	-0.008	-0.1	0.084	0.049	0.022	0.023	0.034	0.041	0.017	-0.172	-0.004	-0.001	-0.106	0.062	-0.044	-0.23 (active)	-0.006	-0.036	-0.036	0.004
